# Measurements taken from article PMC8384837, “Expanding the binding specificity for RNA recognition by a PUF domain”.
# Legend:
# Assay in all cases: yeast three-hybrid, YBZ-1, SC-Leu-His + 0.5 mM 3-AT, 4 days
# Settings in all cases: tags: N-Gal4 AD-HA kept; label: inside an RPR1-promoter hybrid RNA with tandem MS2 sites; ssRNA
# PUM1 PUF domain R5-KAT = PUM1 PUF domain R5-KAT (Homo sapiens, UniProt Q14671 828-1176, C1007K;R1008A;Q1011T)
# How it was run: (§1)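 Pumilio-1 PUF domain libraries, randomized at the three base-contacting residues of each repeat, were co-expressed with matching RNA elements from a centromeric plasmid in strain YBZ-1, which carries a LexA–MS2 coat fusion and a HIS3 reporter. Transformants grew for four days on SC-Leu (input) or on SC-Leu-His + 0.5 mM 3-AT (selection), and the repeat regions were PCR-amplified and Illumina-sequenced. The interaction score is the log change in variant frequency from input to selection. That logarithm is base 2, with a pseudocount of 1 where a variant was absent.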
# PUM1 PUF domain R5-RMV = PUM1 PUF domain R5-RMV (Homo sapiens, UniProt Q14671 828-1176, C1007R;R1008M;Q1011V)
# How it was run: as §1
# PUM1 PUF domain R5-CKR = PUM1 PUF domain R5-CKR (Homo sapiens, UniProt Q14671 828-1176, R1008K;Q1011R)
# How it was run: as §1
# PUM1 PUF domain R4-NRS = PUM1 PUF domain R4-NRS (Homo sapiens, UniProt Q14671 828-1176, H972R;Q975S)
# How it was run: as §1
# PUM1 PUF domain R4-MPC = PUM1 PUF domain R4-MPC (Homo sapiens, UniProt Q14671 828-1176, N971M;H972P;Q975C)
# How it was run: as §1
# PUM1 PUF domain R4-WST = PUM1 PUF domain R4-WST (Homo sapiens, UniProt Q14671 828-1176, N971W;H972S;Q975T)
# How it was run: as §1
# PUM1 PUF domain R4-PFF = PUM1 PUF domain R4-PFF (Homo sapiens, UniProt Q14671 828-1176, N971P;H972F;Q975F)
# How it was run: as §1
# PUM1 PUF domain R4-VNC = PUM1 PUF domain R4-VNC (Homo sapiens, UniProt Q14671 828-1176, N971V;H972N;Q975C)
# How it was run: as §1
# PUM1 PUF domain R7-ERG = PUM1 PUF domain R7-ERG (Homo sapiens, UniProt Q14671 828-1176, S1079E;N1080R;E1083G)
# How it was run: as §1
# PUM1 PUF domain R7-KQC = PUM1 PUF domain R7-KQC (Homo sapiens, UniProt Q14671 828-1176, S1079K;N1080Q;E1083C)
# How it was run: as §1
# PUM1 PUF domain R1-NSR = PUM1 PUF domain R1-NSR (Homo sapiens, UniProt Q14671 828-1176, S863N;R864S;Q867R)
# How it was run: as §1
# PUM1 PUF domain R1-GMK = PUM1 PUF domain R1-GMK (Homo sapiens, UniProt Q14671 828-1176, S863G;R864M;Q867K)
# How it was run: as §1
# PUM1 PUF domain R3-MPR = PUM1 PUF domain R3-MPR (Homo sapiens, UniProt Q14671 828-1176, C935M;R936P;Q939R)
# How it was run: as §1
# PUM1 PUF domain R5-PRH = PUM1 PUF domain R5-PRH (Homo sapiens, UniProt Q14671 828-1176, C1007P;Q1011H)
# How it was run: as §1
# PUM1 PUF domain R6-RWA = molecular target: T1, PUM1 PUF domain R6-RWA (Homo sapiens, UniProt Q14671 828-1176, N1043R;Y1044W;Q1047A)
# T1 sequence: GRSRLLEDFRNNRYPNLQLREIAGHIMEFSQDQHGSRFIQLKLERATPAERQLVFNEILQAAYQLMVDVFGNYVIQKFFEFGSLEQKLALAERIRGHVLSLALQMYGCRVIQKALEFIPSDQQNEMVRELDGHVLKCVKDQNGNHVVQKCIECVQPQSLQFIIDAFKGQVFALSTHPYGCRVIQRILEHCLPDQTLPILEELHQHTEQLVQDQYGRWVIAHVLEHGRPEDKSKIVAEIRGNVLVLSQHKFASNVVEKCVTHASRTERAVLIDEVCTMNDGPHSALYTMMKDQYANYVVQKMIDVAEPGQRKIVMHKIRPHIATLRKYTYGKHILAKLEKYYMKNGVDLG
# How it was run: as §1
# PUM1 PUF domain R8-RFW = PUM1 PUF domain R8-RFW (Homo sapiens, UniProt Q14671 828-1176, N1122R;Y1123F;Q1126W)
# How it was run: as §1
# PUM1 PUF domain R2-LWH = PUM1 PUF domain R2-LWH (Homo sapiens, UniProt Q14671 828-1176, N899L;Y900W;Q903H)
# How it was run: as §1
# PUM1 PUF domain R5-GHL = PUM1 PUF domain R5-GHL (Homo sapiens, UniProt Q14671 828-1176, C1007G;R1008H;Q1011L)
# How it was run: as §1
# PUM1 PUF domain R8-QFK = PUM1 PUF domain R8-QFK (Homo sapiens, UniProt Q14671 828-1176, N1122Q;Y1123F;Q1126K)
# How it was run: as §1
# Sequence of PUM1 PUF domain R4-PFF (Q14671 828-1176 N971P/H972F/Q975F): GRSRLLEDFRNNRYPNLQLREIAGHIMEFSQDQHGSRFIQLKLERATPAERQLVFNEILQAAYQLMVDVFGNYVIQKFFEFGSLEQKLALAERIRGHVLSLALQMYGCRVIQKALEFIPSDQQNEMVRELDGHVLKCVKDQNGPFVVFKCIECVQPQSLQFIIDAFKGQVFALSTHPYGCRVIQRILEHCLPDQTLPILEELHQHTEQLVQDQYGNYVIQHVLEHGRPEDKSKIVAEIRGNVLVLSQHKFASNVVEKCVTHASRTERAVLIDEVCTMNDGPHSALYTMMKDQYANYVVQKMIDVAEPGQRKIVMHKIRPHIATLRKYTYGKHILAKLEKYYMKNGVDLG
# Sequence of PUM1 PUF domain R8-RFW (Q14671 828-1176 N1122R/Y1123F/Q1126W): as the sequence (Q14671 828-1176 N971P/H972F/Q975F) above, with P144N, F145H, F148Q, N295R, Y296F, Q299W counted along it
# Sequence of PUM1 PUF domain R4-WST (Q14671 828-1176 N971W/H972S/Q975T): as the sequence (Q14671 828-1176 N971P/H972F/Q975F) above, with P144W, F145S, F148T counted along it
# Sequence of PUM1 PUF domain R2-LWH (Q14671 828-1176 N899L/Y900W/Q903H): as the sequence (Q14671 828-1176 N971P/H972F/Q975F) above, with N72L, Y73W, Q76H, P144N, F145H, F148Q counted along it
# Sequence of PUM1 PUF domain R5-GHL (Q14671 828-1176 C1007G/R1008H/Q1011L): as the sequence (Q14671 828-1176 N971P/H972F/Q975F) above, with P144N, F145H, F148Q, C180G, R181H, Q184L counted along it
# Sequence of PUM1 PUF domain R8-QFK (Q14671 828-1176 N1122Q/Y1123F/Q1126K): as the sequence (Q14671 828-1176 N971P/H972F/Q975F) above, with P144N, F145H, F148Q, N295Q, Y296F, Q299K counted along it
# Sequence of PUM1 PUF domain R4-MPC (Q14671 828-1176 N971M/H972P/Q975C): as the sequence (Q14671 828-1176 N971P/H972F/Q975F) above, with P144M, F145P, F148C counted along it
# Sequence of PUM1 PUF domain R4-NRS (Q14671 828-1176 H972R/Q975S): as the sequence (Q14671 828-1176 N971P/H972F/Q975F) above, with P144N, F145R, F148S counted along it
# Sequence of PUM1 PUF domain R7-KQC (Q14671 828-1176 S1079K/N1080Q/E1083C): as the sequence (Q14671 828-1176 N971P/H972F/Q975F) above, with P144N, F145H, F148Q, S252K, N253Q, E256C counted along it
sequence,measurement,setting,value
GGCUAGAACUAGUGGAUCCCCCGGCGCCCGGCGGCUCGAGCCCGGGUAAGUGUCAAUAGUCUGCAUGCCGCCGGGCGCCAUGCCUGCAGGUCGACUCUAGAAAACAUG,binding signal,PUM1 PUF domain R5-KAT,3.96 log2 enrichment (interaction score)
same,binding signal,PUM1 PUF domain R5-RMV,3.48 log2 enrichment (interaction score)
same,binding signal,PUM1 PUF domain R5-CKR,5.95 log2 enrichment (interaction score)
GGCUAGAACUAGUGGAUCCCCCGGCGCCCGGCGGCUCGAGCCCGGGUAAGUGUAUAUAGUCUGCAUGCCGCCGGGCGCCAUGCCUGCAGGUCGACUCUAGAAAACAUG,binding signal,PUM1 PUF domain R4-NRS,2.58 log2 enrichment (interaction score)
same,binding signal,PUM1 PUF domain R4-MPC,3.15 log2 enrichment (interaction score)
same,binding signal,PUM1 PUF domain R4-WST,2.45 log2 enrichment (interaction score)
same,binding signal,PUM1 PUF domain R4-PFF,7.66 log2 enrichment (interaction score)
GGCUAGAACUAGUGGAUCCCCCGGCGCCCGGCGGCUCGAGCCCGGGUAAGUGUACAUAGUCUGCAUGCCGCCGGGCGCCAUGCCUGCAGGUCGACUCUAGAAAACAUG,binding signal,PUM1 PUF domain R4-VNC,3.19 log2 enrichment (interaction score)
same,binding signal,PUM1 PUF domain R4-PFF,3.52 log2 enrichment (interaction score)
GGCUAGAACUAGUGGAUCCCCCGGCGCCCGGCGGCUCGAGCCCGGGUAAGUCUAAAUAGUCUGCAUGCCGCCGGGCGCCAUGCCUGCAGGUCGACUCUAGAAAACAUG,binding signal,PUM1 PUF domain R7-ERG,2.98 log2 enrichment (interaction score)
same,binding signal,PUM1 PUF domain R7-KQC,2.83 log2 enrichment (interaction score)
GGCUAGAACUAGUGGAUCCCCCGGCGCCCGGCGGCUCGAGCCCGGGUAAGUGUAAAUUGUCUGCAUGCCGCCGGGCGCCAUGCCUGCAGGUCGACUCUAGAAAACAUG,binding signal,PUM1 PUF domain R1-NSR,0.4 log2 enrichment (interaction score)
same,binding signal,PUM1 PUF domain R1-GMK,3.16 log2 enrichment (interaction score)
GGCUAGAACUAGUGGAUCCCCCGGCGCCCGGCGGCUCGAGCCCGGGUAAGUGUAAAUAGUCUGCAUGCCGCCGGGCGCCAUGCCUGCAGGUCGACUCUAGAAAACAUG,binding signal,PUM1 PUF domain R3-MPR,0.58 log2 enrichment (interaction score)
same,binding signal,PUM1 PUF domain R5-PRH,3.22 log2 enrichment (interaction score)
same,binding signal,PUM1 PUF domain R6-RWA,5.03 log2 enrichment (interaction score)
same,binding signal,PUM1 PUF domain R8-RFW,4.68 log2 enrichment (interaction score)
same,binding signal,PUM1 PUF domain R2-LWH,2.74 log2 enrichment (interaction score)
same,binding signal,PUM1 PUF domain R5-GHL,4.22 log2 enrichment (interaction score)
same,binding signal,PUM1 PUF domain R4-WST,0.36 log2 enrichment (interaction score)
same,binding signal,PUM1 PUF domain R4-PFF,5.26 log2 enrichment (interaction score)
GGCUAGAACUAGUGGAUCCCCCGGCGCCCGGCGGCUCGAGCCCGGGUAAGCGUAAAUAGUCUGCAUGCCGCCGGGCGCCAUGCCUGCAGGUCGACUCUAGAAAACAUG,binding signal,PUM1 PUF domain R8-RFW,6.4 log2 enrichment (interaction score)
same,binding signal,PUM1 PUF domain R8-QFK,4.17 log2 enrichment (interaction score)
